Data from PubChem BioAssay (EPA / NIEHS).
Calls of active or inactive are those of the source. Rule for the calls: active = hit-call score of the fitted dose curve at least 0.9, where 1 is the maximum; inactive = score below 0.9.

Assay: ATG_MRE_CIS: Attagene CIS-FACTORIAL HepG2 Assay for human Metal Responsive Element (MRE) (AID 2282954)
Details: HepG2 MRE cis-reporter transcription, Attagene multiplex; actives raise or lower the signal
Procedure, shortened: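 Readout: capillary electrophoresis of 6-FAM-labelled, HpaI-digested RT-PCR reporter products. System: HepG2 cells carrying transient multiplexed cis reporters, dosed 24 h. Analysis: bidirectional fit, DMSO baseline.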

Row | SMILES | outcome | AC50
1 | NC(=O)c1ccccc1O | inactive | –
2 | C=CCOc1c(Br)cc(Br)cc1Br | inactive | –
3 | CCc1c(C(=O)O)c(=O)cnn1-c1ccc(Cl)cc1 | inactive | –
4 | CCCCCCCCCCCCCCCC(=O)OCC | inactive | –
5 | C=CC(=O)OCCOC1C2CCC1C1CC=CC12 (stereo not given) | inactive | –
6 | C=COCCCC | inactive | –
7 | O=C1CCCCCCCCCCCCCCCO1 | – | 180 µM (active)
8 | CCCCCCCC[N+](C)(CCCCCCCC)CCCCCCCC | – | 2.15 µM (active)
9 | CC(=O)[C@@]1(O)CC[C@H]2[C@@H]3C[C@H](C)C4=CC(=O)C=C[C@]4(C)[C@@]3(F)[C@@H](O)C[C@@]21C | inactive | –
10 | O=Nc1ccc(O)cc1 | inactive | –
11 | Cc1ccc(C2OC[C@@H]3OC(c4ccc(C)cc4)O[C@H]([C@H](O)CO)[C@@H]3O2)cc1 (stereo not given in full) | inactive | –
12 | C1=CCCC1 | inactive | –
13 | C=CC(=O)OCC(Br)CBr (stereo not given) | inactive | –
14 | NNC(=O)c1cccc(C(=O)NN)c1 | inactive | –
15 | CCCC(C)CCC(C)=O (stereo not given) | inactive | –
16 | CCN(CCC#N)c1ccc(N=Nc2c(Cl)cc([N+](=O)[O-])cc2Cl)cc1 | inactive | –
17 | COC(F)(F)C(F)(C(F)(F)F)C(F)(F)F | inactive | –
18 | CCc1nccnc1C | inactive | –
19 | O=[N+]([O-])c1ccc(CO)cc1 | inactive | –
20 | C=C(C)CCO | inactive | –
21 | O=S(=O)(O)c1cc(S(=O)(=O)O)c2ccc3c(S(=O)(=O)O)cc(S(=O)(=O)O)c4ccc1c2c43 | inactive | –
22 | CC(C)=CCC/C(C)=C\C#N | inactive | –
23 | Nc1nc2ccccc2[nH]1 | inactive | –
24 | CC=C1CC2C=CC1C2 (stereo not given) | – | 87.6 µM (active)
25 | CC(C)c1ccc2c(C(C)C)cc(C(C)C)c(S(=O)(=O)O)c2c1 | – | 21.1 µM (active)
